The source made the active and inactive calls. Rule for the calls: active = hit-call score of the fitted dose curve at least 0.9, where 1 is the maximum; inactive = score below 0.9.

Results on 26 compounds are retold here after PubChem BioAssay (EPA / NIEHS).

The assay can be described thus: CCTE_Padilla_ZF_Score.General: CCTE's 144 Hour Post-fertilization zebrafish Assay Score for General Malformation, Padilla Lab (AID 2284411). The protocol: CCTE_Padilla_ZF_Phenotype_Score is a whole embryo, multiplexed assay using zebrafish ova exposed for 144 hours post fertilization on a 96-well plate.CCTE_Padilla_ZF_Score.General is one of one assay component(s) measured or calculated from the CCTE_Padilla_ZF_Phenotype_Score assay. It is designed to make measurements of zebrafish development as detected with brightfield microscopy of developing zebrafish embryos.Data from the assay component CCTE_Padilla_ZF_Score.General was analyzed into 1 assay endpoints. This assay endpoint, CCTE_Padilla_ZF_Score.General, was analyzed in the positive analysis fitting direction relative to DMSO as the negative control and baseline of activity. Using a type of viability reporter, gain-of-signal activity can be used to understand changes in developmentals as they relate to the whole embryo. To generalize the intended target to other relatable targets, this assay endpoint is annotated to the zebrafish development intended target family, where the subfamily is embryonic morphogenesis.
Zebrafish husbandry: Wild type adult zebrafish (Danio rerio; undefined outbred stock obtained from Aquatic Research Organisms, Hampton, NH, 03842) were housed in an AAALAC-approved animal facility at 28C with a 14:10 h light: dark cycle (lights on at 08:30 h). Adult fish (2-3 females per male; density = 15-20 adults per tank) were kept in one of several 9-liter (L) flow-through colony tanks (Aquaneering Inc., San Diego, CA). All adults in a colony tank were placed in a 2 L (static) breeding tank (Aquatic Habitats, Apopka, FL) one hour prior to light onset. Typically, adults from two to three colony tanks were mated on the same day. Two hours after light onset the adults were returned to the colony tank. All embryos were gathered from each breeder tank, pooled, and placed in a 28C water bath for 2 h, followed by two washes with 0.06% bleach (v/v) in 10% Hanks' Balanced Salt Solution (13.7 mM NaCl 0.54 mM KCl, 25 uM Na2HPO4, 130 uM CaCl2 100 um MgSO4 and 420 um NaHCO3,), hereafter referred to as Hanks' solution, for 5 min in order to remove any residual bacteria or fungi. Immediately following washing, the embryos were examined, and healthy embryos were separated from dead or unfertilized eggs and moved into fresh Hanks'. Chemical exposures: Zebrafish embryos were exposed in 96-well plates. Between 6- and 8-hours post fertilization (hpf), healthy embryos (with chorions) were transferred, one embryo per well, into 96 well (0.5 mL) microtiter plates (Cell Culture-Treated, Flat-Bottom Microplate 96 well [Corning Costar, Kennebunk, ME; Cat 09-761-145]) filled with 200 uL of Hanks' solution. A random number generator was used to assign the order in which the rows of embryos were plated in 96 well plates each week. After plating, the embryos were dosed with 0.8 uL of the chemical dosing solution then immediately sealed with AlumaSeal II (Excel Scientific Inc, Victorville, CA) to prevent volatilization of the chemicals, and then placed in a leakproof secondary container. These containers were placed in an incubator maintained on a 14:10 h light: dark cycle at 26C for rearing. On 5 dpf, live larvae were gently moved out of the plate with test chemicals and into a new 96 well mesh plate (Millipore Corp., Bedford, MA) with just the Hanks' solution. Once within the mesh well plate, the animals were rinsed with 400 uL of fresh Hanks' three times, and then the plates were covered with a non-adhesive material (Microseal A, BioRad, Hercules, CA), plate lid added, and then plate sides wrapped in Parafilm (PM992, Bermis Company, Neenah, WI), and returned to the incubator. […]
For orientation: AC50 means the midpoint of the concentration-response curve, whichever way the signal moves. Consider `Cc1c([N+](=O)[O-])cc2c(c1[N+](=O)[O-])C(C)(C)CC2(C)C`, for which the half-maximal activity concentration (AC50) is 2.8 µM (active).

Consider `FC(F)(F)C(F)(C(F)(F)F)C(F)(F)C(F)(F)CC1CO1` (stereo unspecified), for which the call was inactive.

As to `O=C(O)C(F)(F)OC(F)(F)C(F)(F)OC(F)(F)C(=O)O`, the outcome was inactive.

With `c1ccc2c(c1)sc1ccccc12`, the call was inactive.

Consider `O=S(=O)(F)C(F)(F)C(F)(F)C(F)(F)C(F)(F)C(F)(F)C(F)(F)C(F)(F)C(F)(F)F`, for which the result was inactive.

For the compound `OCC(F)(F)OC(F)(F)C(F)(F)OC(F)(F)CO`, the compound was classed as inactive.

Consider `CC(O)C(F)(F)C(F)(F)F` (stereo unspecified), for which the call was inactive.

For `CCCCC(CC)COP(=O)(Oc1ccccc1)Oc1ccccc1` (stereo unspecified), the AC50 was 3.23 µM (active).

On to `CCOP(=S)(OCC)SCSc1ccc(Cl)cc1`, for which the AC50 is 8.15 µM (active).

On to `O=C(O)C(F)(F)C(F)(F)C(=O)O`, for which the call was inactive.

`O=C(O)C(F)(F)OC(F)(F)C(F)(F)OC(F)(F)F`: the result was inactive.

On to `O=P(OCC(Br)CBr)(OCC(Br)CBr)OCC(Br)CBr` (stereo unspecified), for which the half-maximal activity concentration (AC50) was 2.01 µM (active).

Take `CC(C)Nc1ccc(Nc2ccccc2)cc1`: the concentration at half-maximal activity (AC50) is 2.6 µM (active).

As for `O=S1(=O)OCC2C(CO1)C1(Cl)C(Cl)=C(Cl)C2(Cl)C1(Cl)Cl` (stereo unspecified), the half-maximal activity concentration (AC50) is 0.165 µM (active).

On to `COC(=O)C(F)(F)C(F)(F)OC(F)(C(F)(F)F)C(F)(F)OC(F)=C(F)F` (stereo unspecified), for which the result was inactive.

`C=CC(=O)OCC(F)(F)C(F)F`: the AC50 is 7.91 µM (active).

With `O=c1ssc(Cl)c1Cl`, the compound was classed as inactive.

For `OCC(F)(F)OC(F)(F)C(F)(F)OC(F)(F)C(F)(F)OC(F)(F)CO`, the call was inactive.

Consider `CC(C)(C)c1ccccc1OP(=O)(Oc1ccccc1)Oc1ccccc1`, for which the AC50 is 8.75 µM (active).

`N#Cc1c(-c2ccc(Cl)cc2)[nH]c(C(F)(F)F)c1Br`: the call was inactive.

Take `Nc1ccc([N+](=O)[O-])cc1Cl`: the compound was called inactive.

With `NC(=O)C(F)(F)C(F)(F)F`, the outcome was inactive.

With `OCC(F)(F)OC(F)(F)C(F)(F)OC(F)(F)C(F)(F)OC(F)(F)F`, the AC50 was 16.2 µM (active).

On to `O=C(O)C=CC(F)(C(F)(F)F)C(F)(F)F`, for which the compound was called inactive.

For `O=C(O)C(F)(OC(F)(F)C(F)(F)C(F)(F)F)C(F)(F)F` (stereo unspecified), the call was inactive.

As to `CCOP(=S)(OCC)SCS(=O)(=O)CC`, the AC50 was 65.2 µM (active).
